Assay outcomes deposited in PubChem BioAssay by National Center for Advancing Translational Sciences (NCATS).
This is a sample that favours compounds with a hit; in the whole collection about 1.5% have one here.
HTT aggregate: qHTS Multiplex Assay to Identify Dual Action Probes in a Cell Model of Huntington: Aggregate Formation (GFP); PC12 HttQ103-GFP aggregates, Acumen cytometry, 40 h; Potency, µM (doses to about 46.1 µM), without a hit: top-dose activity change, negative = inhibition, usual class: inhibitors; actives 1.1% (n = 220,000); AID 1688, 2009; also: % is scaled to controls: 0 for no effect and ±100 for the full control effect; nearly all actives have a fitted effect of over 60% in size
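PC12/HTTQ103-GFP, ecdysone-inducible; teb 100 nM; cpd qHTS titration; GFP aggregates read on laser cytometer, Ex 488/Em 500-530 nm.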
NPSR antag: qHTS Assay for Antagonists of the Neuropeptide S Receptor: cAMP Signal Transduction; CHO-NPSR cells, cAMP TR-FRET, antagonist mode; actives 1% (n = 220,000); Q6W5P4; AID 1461, 2008; Potency, µM (series often up to 38.3 µM), inactives show top-dose activity change, negative = inhibition, hits mostly inhibitors; also: % is scaled to controls: 0 for no effect and ±100 for the full control effect; nearly all actives have a fitted effect of over 50% in size
Target sequence (Q6W5P4 whole entry, looked up): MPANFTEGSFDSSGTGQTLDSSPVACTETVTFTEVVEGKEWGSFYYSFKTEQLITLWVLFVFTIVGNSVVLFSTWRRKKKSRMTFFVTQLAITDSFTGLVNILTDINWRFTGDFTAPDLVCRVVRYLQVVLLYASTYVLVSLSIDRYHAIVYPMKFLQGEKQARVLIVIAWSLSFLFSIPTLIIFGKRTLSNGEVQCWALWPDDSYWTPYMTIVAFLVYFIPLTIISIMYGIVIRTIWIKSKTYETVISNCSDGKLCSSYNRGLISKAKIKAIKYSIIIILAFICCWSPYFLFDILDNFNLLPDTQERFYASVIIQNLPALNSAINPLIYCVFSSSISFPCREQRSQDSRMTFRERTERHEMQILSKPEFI
Epigenetic reg: Quantitative High-Throughput Screen for Regulators of Epigenetic Control; Potency, µM (doses to about 53.9 µM), for inactives: at the highest dose GFP activation, actives largely listed as activators; AID 1865, 2009; murine LDR cells, GFP reporter derepression, 30 h; actives 0.2% (n = 280,000); also: % of control where 0% means no effect; nearly all actives have a fitted effect of over 60% in size
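Derepression of a silenced CMV-GFP reporter in murine LDR cells is scored by enumerating GFP-positive cells with a laser-scanning microplate cytometer after 30 hours of treatment at 37 C.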
LMNA splice mod: qHTS Assay for Modulators of Lamin A Splicing | Potency, µM (top dose mostly 46.1 µM), for inactives: at the top dose ratio change, negative = inhibition, hits mostly inhibitors | HeLa LMNA splicing GFP/RFP minigene ratio, 48 h | actives 0.01% (n = 200,000); active = well fitted inhibition curve with a large enough effect in the signal ratio, with a control signal flat, not every such curve was filed as active; inconclusive = small, poorly fitted or top-dose-only effect, or effect the other way, or a change in a side signal; the % refers to the signal ratio; also: % is scaled to controls: 0 for no effect and ±100 for the full control effect
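S3 HeLa stable clones carrying a lamin A-EGFP splicing minigene plus DsRed2 were seeded at 600 cells/well in Opti-MEM with 2% FBS, pin-dosed and incubated 48 h at 37°C. Acumen cytometry (488 nm) gave the GFP/RFP total-intensity ratio.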
HTT cytoprotect: qHTS Multiplex Assay to Identify Dual Action Probes in a Cell Model of Huntington: Cytoprotection (ATP) | actives 0.14% (n = 230,000) | PC12 HTT-Q103 induced, cytoprotection, ATP luminescence, 40 h | Potency, µM (series often up to 56.4 µM), inactives show cytoprotection (ATP increase), usual class: activators; also: % of control where 0% means no effect; nearly all actives have a fitted effect of over 45% in size
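Compounds added alongside 100 nM tebufenozide, which induces toxic Q103 huntingtin exon 1-GFP in stable PC12 cells; surviving cells quantified by luminescent ATP measurement. Medium: phenol red-free DMEM, 5% equine and 5% calf serum.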
The depositor's hits bear a star; ? = inconclusive; . = no result shown; [ ] = dose if it differs, or a comment. Unless noted, calls follow the shape of the dose curve; as a rule, active = well fitted curve in the direction sought with a large enough effect; inconclusive = small, poorly fitted or top-dose-only effect, or another doubt; inactive = no such curve, though single readings can be large; an effect the other way counts as inactive or inconclusive. Potency is read from the fitted curve at half-maximal effect.

SMILES | HTT aggregate | NPSR antag | Epigenetic reg | LMNA splice mod | HTT cytoprotect
Cn1cccc1C(=O)N1CCC2(CC1)CN(C(=O)Nc1cccc(C#N)c1)C2 | . | . | . | . | -39.6%
O=C1NC(=S)S/C1=C/c1ccc(N2CCOCC2)o1 | -30.8% | 12.6µM* | -1.9% | ? | .
COc1cccc(CNc2ncc(Br)cc2Br)c1O | -9.3% | 10µM* | -1.7% | ? | -23.3%
COc1ccc2sc(/C=C/c3ccccc3O)[n+](C)c2c1 | 5.0% | 12.6µM* | -0.8% | . | .
CCOC(=O)c1sc(=NC(=O)c2ccccc2)n(C)c1C | 9.8% | ? | 3.9% | . | -122.6%
Cc1ccc(O)c(C(=O)CC(=O)c2cccc(F)c2)c1 | 17.8µM* | ? | -1.0% | -21.0% | -6.3%[10 µM]
C/C(=N/NC(=O)c1ccncc1)c1cc2ccc(O)cc2oc1=O | 12.6µM* | 6.9% | 0.0% | -9.6% | 21.9%[10 µM]
Cc1ccccc1C(=O)Nc1nnc(S(=O)(=O)N2CCCc3ccccc32)s1 | . | . | 7.0% | -4.4%[46 µM] | .
CC(C)(CO[C@H]1C[C@H]2CC[C@@]1(C)C2(C)C)[N+](=O)[O-] | . | . | . | . | 7.2%[10 µM]
CC(=O)N1CCN(c2ccc(Nc3ncnc4c3oc3ccccc34)cc2)CC1 | 17.8µM* | ? | 2.4% | ? | -67.7%
O=C(Cc1ccccc1)N(Cc1cccnc1)c1nc2c(Cl)cccc2s1 | . | . | -0.6% | ? | .
Cc1cccc(-n2c3nc(=O)[nH]c(=O)c-3cc3cc([N+](=O)[O-])ccc32)c1 | 21.0% | 17.7% | 0.9% | ? | 26.5%[10 µM]
COc1ccc(Cl)cc1NC(=O)C(C)N1CCN(C/C=C/c2ccccc2)CC1 (configuration not stated) | -11.4% | 10µM* | 0.0% | ? | -18.0%
O=C(N/N=C/c1ccccc1O)c1cccc(C(F)(F)F)c1 | 2.51µM* | 3.8% | -1.9% | ? | .
O=c1oc2ccc3ccccc3c2cc1-c1nnc(-c2ccccc2)o1 | 4.2% | -14.4%[46.1 µM] | -0.7% | ? | -18.2%[10 µM]
CCOC(=O)C1=C(C)n2c(s/c(=C/c3cccc([N+](=O)[O-])c3)c2=O)=NC1c1ccc(O)c(OC)c1 (configuration not stated) | ? | 7.94µM* | -1.0% | -13.6% | -101.3%
CC(C)(C)c1cc(C(C)(C)C)c2oc(=O)c(-c3nc4ccccc4[nH]3)cc2c1 | . | . | 13.8% | ? | .
CC(=O)N1CCc2cc(S(=O)(=O)NC3CCCc4ccccc43)ccc21 (configuration not stated) | 7.08µM* | -9.4%[46.1 µM] | -1.0% | ? | 38.3%[10 µM]
Cc1nn2c(NCc3ccccn3)c3c(nc2c1-c1ccccc1)CCC3 | -28.7%[9.22 µM] | -40.3% | 22.4µM* | . | -41.5%[10 µM]
S=C(NCCc1ccccc1)Nc1cccc2cnccc12 | 3.55µM* | 1.0% | -1.9% | ? | 10.1%[10 µM]
CCc1nc(Cl)c(C#N)c2c1CCCC2 | 11.2µM* | 17.8% | 0.0% | 11.0% | 1.6%[10 µM]
Cc1cccc(-n2ncc3c(NCc4ccco4)ncnc32)c1 | ? | 3.5%[46.1 µM] | 3.5% | -23.8% | -23.1%[10 µM]
O=C(CCN1C(=O)/C(=C\c2ccccc2Cl)SC1=S)N1CCN(c2ccccc2)CC1 | 8.2% | 7.6%[46.1 µM] | -0.9% | -7.1% | -22.4%
O=c1cc(C(F)(F)F)[nH]c2c(C(F)(F)F)cccc12 | 20µM* | 5.1% | 12.4% | ? | .
COc1ccc(-c2nc3cnc(N4CCN(C)CC4)nc3n(Cc3cccc(OC)c3)c2=O)cc1 | . | . | . | ? | 3.5%
SMILES | HTT aggregate | NPSR antag | Epigenetic reg | LMNA splice mod | HTT cytoprotect
CCN(CC)c1ccc2cc(-c3nnc(-c4ccccc4)o3)c(=O)oc2c1 | 7.08µM* | -14.3%[46.1 µM] | 3.16µM* | ? | 14.9%[10 µM]
COc1ccc(O[C@H]2C=C[C@@H](c3ccccc3)O[C@H]2COC(=O)CC/C(C)=N\O[C@@H](C)CN2CCCCc3nc(C)c(C)cc32)cc1 | . | . | 1.1%[10.1 µM] | . | 10.1%[10 µM]
O=S(=O)(c1cccc(C(F)(F)F)c1)N1CCC(c2cc(-c3cccc4ccccc34)n[nH]2)CC1 | 1µM* | -7.4%[46.1 µM] | 0.9% | 17.6% | -73.6%
Cc1cc(C)c(NC(=S)NCCCSC2CCCCC2)c(C)c1 | 11.2µM* | -39.1% | 0.1% | ? | -42.5%
CCN1/C(=C/C=C/c2oc3ccc(-c4ccccc4)cc3[n+]2CC)Oc2ccc(-c3ccccc3)cc21 | 0.355µM* | ? | 82.7% | . | -94.3%[10 µM]
Cc1nc2sccc2c(=O)n1N | -21.8% | 2.8% | 1.7% | . | 3.55µM*
O=[N+]([O-])c1ccc(C2=NN(c3ccccc3)C(c3ccco3)C2)cc1 (configuration not stated) | 30.0%[9.22 µM] | -25.7% | 2µM* | . | -0.4%[10 µM]
CCCSc1ncc(Cl)c(C(=O)Nc2sc3c(c2C(=O)NCC)CCCC3)n1 | . | . | 4.47µM* | . | .
COc1ccc(CCNC(=S)N2CCC(Cc3ccccc3)CC2)cc1OC | 22.4µM* | -23.9% | -0.8% | ? | -62.9%
Cc1ccc(OCC(=O)N2CCOCC2)c([N+](=O)[O-])n1 | 20.0%[9.22 µM] | 4.6% | 6.9% | . | 23.5%[10 µM]
CC(C)c1cc(NC(=O)c2ccccc2)cc(C(C)C)c1O | 11.2µM* | -41.8% | -2.4% | ? | -150.4%
CC(C)(C)c1nc(NC(=O)Nc2ccccc2)sc1Br | 11.2µM* | -50.7% | 2.3% | . | -129.4%
CCc1cccc(NC(=O)CCc2nc3cccnc3n2-c2ccccc2)c1 | . | . | 1.3% | . | .
Cc1cc(C(=O)COc2cccc(-n3cnnn3)c2)c(C)n1-c1ccccc1 | 11.2µM* | -14.5%[46.1 µM] | 0.0% | ? | -98.1%
Cc1cc(N2CCN(C/C=C/c3ccccc3)CC2)n2ncnc2n1 | 3.55µM* | -17.8%[46.1 µM] | -0.7% | ? | ?
CC(C)c1ccc(C2C3CSCC=C3C(C#N)=C(N)C2(C#N)C#N)cc1 (configuration not stated) | 29.8% | 10µM* | 0.7% | 5.4% | ?
CCN(CC)c1ccc(NC(=O)c2cc(S(=O)(=O)N3CCc4ccccc43)cn2C)c(C)c1 | . | . | 0.0% | 23.9%[46 µM] | .
CC(=O)Cc1nsc(NC(=O)c2ccc(-c3cc(C(F)(F)F)ccc3Cl)o2)n1 | 2µM* | -19.3%[46.1 µM] | -0.2% | -20.9% | -0.2%
CC(=S)/C=C1\Sc2ccccc2N1C | -18.7% | -14.5%[46.1 µM] | 0.0% | 7.0% | -21.3%
CCCCN=C1NN=C(c2ccc3c(c2)OCCO3)CS1 | 3.9% | -14.4% | -4.7% | 14.3%[9.22 µM] | -63.7%
CN1CCN(S(=O)(=O)c2ccc(Sc3nnnn3-c3ccccc3)c([N+](=O)[O-])c2)CC1 | 11.2µM* | 26.7% | -3.2% | ? | 8.0%[10 µM]
CC(CC(=O)O)(CC(=O)O)c1ccccc1 | . | . | . | . | -18.5%[10 µM]
O=[N+]([O-])c1cc(CN2CCCC2)c2cccnc2c1O | ? | 3.0% | -1.9% | -4.4% | .
